# Source: PubChem BioAssay (National Center for Advancing Translational Sciences (NCATS))
# GPR32 ag: GPR32 (DRV1) agonism, beta-arrestin recruitment; O75388; CHO-K1 GPR32 beta-arrestin PathHunter luminescence, 90 min; zero percent set by DMSO-only wells; activation, % at 76.9 µM; 48,000 compounds, 2.5% hits; AID 1346428;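 active = activation of at least 60% and not above a set upper limit, about 1 call in 100 departs from these limits; inconclusive = activation of 40% to 60%, or above that upper limit; inactive = activation under 40%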; also: 0% is about no effect
# Target sequence (O75388 whole entry, looked up): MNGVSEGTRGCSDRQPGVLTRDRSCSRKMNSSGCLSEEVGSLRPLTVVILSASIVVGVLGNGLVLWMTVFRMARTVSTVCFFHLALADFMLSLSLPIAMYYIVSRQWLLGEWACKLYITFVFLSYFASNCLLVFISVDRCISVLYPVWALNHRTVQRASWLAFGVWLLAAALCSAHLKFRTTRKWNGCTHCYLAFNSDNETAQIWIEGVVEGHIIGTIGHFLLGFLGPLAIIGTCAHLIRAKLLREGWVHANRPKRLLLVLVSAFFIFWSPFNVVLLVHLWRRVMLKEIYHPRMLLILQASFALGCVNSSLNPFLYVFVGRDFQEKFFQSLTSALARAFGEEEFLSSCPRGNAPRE
#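 Agonism was scored by beta-Gal fragment complementation (chemiluminescent read, 1 h detection at ambient temperature) reporting beta-arrestin binding to GPR32 in engineered CHO-K1 cells. Compound treatment lasted 90 min at 37 C, normalized to a DMSO basal control.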
# HTT promoter inh: inhibits huntingtin promoter activity. HEK293 HTT promoter firefly luciferase reporter, 24 h. Potency, µM (titrated, usually from 57.5 µM), without a hit: top-dose activity change, negative = inhibition, hits mostly inhibitors. 48,000 compounds, 0.93% hits; also: potency is read from the fitted curve at half-maximal effect; nearly all actives have a fitted effect of over 50% in size
#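 Luminescence was read after Dual-Glo reagent and a 10 min room-temperature incubation. Values were normalized to vehicle (0% activity) and zero RLU (-100% activity). Reporter HEK293 cells had been exposed to compounds (up to 57.5 uM final) for 24 h.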
# HTT-AS act: activators of huntingtin-antisense promoter activity; HEK293 HTT-AS promoter firefly luciferase reporter, 24 h; response scale: percent change from vehicle, -100% = no light; Potency, µM (doses to about 57.5 µM), for inactives: at the highest dose activity change, positive = activation, actives largely listed as activators; 48,000 compounds, 0.24% hits; also: potency is read from the fitted curve at half-maximal effect; nearly all actives have a fitted effect of over 55% in size
#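 HEK293 Fluc reporter, 2,500 cells/well, 24 h pre-culture; cpds up to 57.5 uM final, 24 h 37 degrees C; Dual-Glo, 10 min RT; normalized vehicle = 0%, zero RLU = -100%.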
# Numbers without * were called inactive; ? = inconclusive; . = not tested or not shown; ! = not confirmed by another sample; [ ] = dose if it differs, or a comment. Hits are enriched below; roughly 3.7% of the tested compounds scored in any of these assays. Unless noted, calls follow the shape of the dose curve; as a rule, active = well fitted curve in the direction sought with a large enough effect; inconclusive = small, poorly fitted or top-dose-only effect, or another doubt; inactive = no such curve, though single readings can be large; an effect the other way counts as inactive or inconclusive.
SMILES,GPR32 ag,HTT promoter inh,HTT-AS act
CN[C@@H]1[C@@H](O)[C@@H](O[C@@H]2[C@@H](O)[C@H](O[C@H]3O[C@H](CN)[C@@H](O)[C@H](O)[C@@H]3O)[C@@H](N)C[C@@H]2NC(=O)[C@@H](O)CN)OC[C@]1(C)O,.,-1%,-13%
COc1ccc(CCNC(=O)CSc2cn(CCNC(=O)c3ccc(OC)c(OC)c3)c3ccccc23)cc1OC,7,?,-31%
CC(CNC(=O)C1CCN(Cc2cc3ccccc3n2Cc2ccccc2)CC1)c1ccccc1 (configuration not stated),-24,-25%,-26%
CCOc1ccccc1N(CC)C(=O)c1cc2c(=O)[nH]c3ccc(C)cc3c2s1,-17,2.5µM*,-80%
Cc1cc(N2CCN(C)CC2)nc2ccc(NC(=O)Nc3ccc(Cl)cc3)cc12,118*,23%,4%
CCc1ccccc1NC(=O)Nc1ccc2c(c1)N(CC)C(=O)c1ccccc1S2,-7,?,-44%
Cc1ccc(-n2nnc(-c3nsc(NC(=O)c4ccc(C)c(C)c4)n3)c2C)cc1,24,-30%,-18%
Cc1nc([N+](=O)[O-])cn1-c1ccc([N+](=O)[O-])cc1,1,-2%,-7%
CCc1ccc(NS(=O)(=O)c2ccc(NC(=O)N3CCCC3)cc2)cc1,69*,-28%,-3%
CC(=O)O[C@@]12CO[C@H]1C[C@H](O)[C@@]1(C)C(=O)[C@H](O)C3=C(C)[C@@H](OC(=O)C(O)[C@@H](NC(=O)OC(C)(C)C)c4ccccc4)C[C@@](O)([C@@H](OC(=O)c4ccccc4)[C@@H]21)C3(C)C (some centres not stated),.,-13%,-29%
COC(=O)C(C)Sc1ncnc2c1c(-c1ccccc1)cn2-c1ccc(F)cc1 (configuration not stated),0,?,-19%
O=C(O)Cn1c(=O)n(Cc2ccc(Br)cc2F)c(=O)c2ccc(Cl)cc21,-23,-2%,-4%
COc1ccc2c(C)c(CCC(=O)NCCc3ccc(OC)c(OC)c3)c(=O)oc2c1,68*,.,.
CCOc1ccc(-c2nc(CSCC(=O)NCc3ccc(C)cc3)c(C)o2)cc1,-9,7.1µM*,-77%
OCCn1cc(-c2ccc3c(c2)CCC3=NO)c(-c2ccncc2)n1,.,?,-34%
COc1ccc(CCNC(=O)CCc2c(C)nc3cc(-c4ccc(Cl)cc4)nn3c2C)c(OC)c1,1,2µM*,-74%
COc1ccc(OC)c(CC2C(=O)Nc3ccc(Br)cc32)c1 (configuration not stated),-19,20µM*,-51%
Cc1cc(NCc2ccccc2Cl)n2cnnc2n1,10,18µM*,-44%
CC(C)c1ccccc1Cc1cc(C(=O)Nc2ccc(S(=O)(=O)c3ccccc3C(C)(C)C)cc2)c(O)c(O)c1O,.,?,-36%
CC(C)OC(=O)C1=CN(C(=O)c2ccc(F)c(F)c2)CC(C)(C)c2c1[nH]c1ccccc21,.,11%,-4%
O=C1CCCC2=C1C(c1[nH]ncc1Cl)N=C(Nc1nc3ccccc3o1)N2 (configuration not stated),.,3%,-6%
COc1ccccc1Nc1nn2c(=O)c3ccc(C(=O)NC(C)c4ccccc4)cc3nc2s1 (configuration not stated),8,-15%,-21%
CCc1cccc(C)c1Nc1c(-c2ccc(N(C)C)cc2)nc2cnccn12,93*,-23%,-21%
O=C(COc1ccccc1)NC1CC(=O)N(c2ccc3c(c2)OCCO3)C1 (configuration not stated),-1,0%,-7%
O=C(Nc1cccc(Cl)c1)C1CCCN(c2ncnc3c2nc2n3CCCCC2)C1 (configuration not stated),67*,-16%,-21%
SMILES,GPR32 ag,HTT promoter inh,HTT-AS act
CC(=O)c1ccc(NC(=O)Cn2c(=O)oc3cc(S(=O)(=O)N4CCCCC4)ccc32)cc1,?,-6%,-9%
Cc1nc(N2CCCC2)ncc1C(=O)Nc1ccc(OC(F)(F)F)cc1,39,?,-26%
O=c1[nH]c(=O)n([C@H]2O[C@H](CO)[C@@H](O)[C@@H]2O)cc1/C=C\Br,-5,5%,-4%
CCOc1ccccc1CNC(=O)CN1C(=O)CCc2cc(S(=O)(=O)N3CCCCC3)ccc21,0,?,-21%
CCOc1ccc(-c2nc(CSCC(=O)NCCc3ccc(OCC)c(OCC)c3)c(C)o2)cc1,2,14µM*,-49%
CC(C)CCNc1ncnc2c1cnn2-c1cccc(Cl)c1,92*,-17%,?
O=c1ccn([C@@H]2O[C@H](CO)[C@H](O)[C@@H]2F)c(=O)[nH]1,.,?,-32%
CN1N=C(C(N)=O)CCC1=O,18,12%,2%
COc1ccc(C(=O)NC(c2ccccc2Cl)c2cc(Cl)c3cccnc3c2O)cc1 (configuration not stated),-54,8.9µM*,-41%
CCOc1ccc(CCNC(=O)CCc2c(C)nc3c(-c4ccccc4)c(C)nn3c2C)cc1OCC,-16,-5%,0%
O=C(Nc1ccc(OCc2cc(=O)n3ccsc3n2)cc1)c1ccc(F)cc1,10,-2%,-9%
COc1ccc(N2CCN(C(=O)CCNS(=O)(=O)c3ccc4c(c3)CCN4C(=O)C3CC3)CC2)cc1,20,?,-36%
COc1ccc(CCNC(=O)CSc2cn(CCNC(=O)c3cccc(C(F)(F)F)c3)c3ccccc23)cc1OC,104*,?,-43%
O=C(C1CCN(c2ncnc3c2nc2n3CCCCC2)CC1)N1CCN(c2ccc(Cl)cc2)CC1,-3,-10%,-11%
COc1cc([C@@H]2c3cc4c(cc3[C@@H](O[C@@H]3O[C@@H]5CO[C@@H](c6cccs6)O[C@@H]5[C@H](O)[C@@H]3O)[C@H]3COC(=O)[C@H]23)OCO4)cc(OC)c1O,.,?,-44%
C#C[C@]1(O)CC[C@@H]2[C@@H]3CCC4=CC(=O)CC[C@@H]4[C@H]3CC[C@@]21CC,.,-9%,-28%
CCCOc1ccc(-c2nc3ccc(Br)cc3c(=O)o2)cc1,18,15%,6%
CO[C@H]1C[C@@H]2CC[C@@H](C)[C@@](O)(O2)C(=O)C(=O)N2CCCC[C@@H]2C(=O)O[C@H]([C@H](C)C[C@@H]2CC[C@H](OCCO)[C@H](OC)C2)CC(=O)[C@H](C)C=C(C)[C@@H](O)[C@@H](OC)C(=O)[C@H](C)C[C@H](C)C=CC=CC=C1C,.,?,-22%
O=S(=O)(Nc1nc2n(n1)C(c1ccc(F)cc1)C=C(c1ccccc1)N2)c1ccccc1 (configuration not stated),96*,-5%,-13%
Cc1ccc(-n2ncc3c(NC4CCCC4)ncnc32)cc1,112*,?,-52%
O=C1Nc2cc(Cl)ccc2Oc2ccccc21,3,-6%,-15%
CC(=O)c1ccc(NC(=O)C2CCC(CNS(=O)(=O)c3cccs3)CC2)cc1 (configuration not stated),108*,7%,0%
N#C/C(=C\c1ccc(-c2cc(Cl)ccc2Cl)o1)C(=O)Nc1ccccc1C(=O)O,111*,16%,-4%
Cc1ccccc1NC(=O)c1c(NC(=O)C(F)(F)F)sc2c1CCCCC2,20,2µM*,-96%
COc1cccc(N2CCN(Cc3cc(=O)oc4cc(C)ccc34)CC2)c1,-25,-1%,-15%
CCCCn1c(NCc2ccc(OC)cc2O)nc2ccccc21,70*,-15%,-18%
CCOC(=O)C(=O)c1csc(NC=O)n1,8,14%,-2%
COc1ccc(CNC(=O)Cn2ccc3cc(S(=O)(=O)N4CCCCC4)ccc32)cc1OC,2,-16%,-30%
